rRNA inh HTS = selective bacterial rRNA inhibition in E. coli. E. coli WT GFP vs humanized-ribosome RFP mutants, fluorescence, 24 h; hits give low values; DMSO median 0, no signal -100. GFP signal change (wild-type ribosome), % (test concentration not listed). actives 1.6% (n = 350,000). AID 720706;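 active = significant combined selectivity score with lowered wild-type GFP, culture density cut under 30%, mutant RFP and density less affected; inactive = any of these conditions unmet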
DENV2 CPE = protects cells from dengue virus 2 cytopathic effect; DENV2-infected cells, cytopathic effect rescue, plate reader; CPE inhibition, % at 9.99 µM; actives 1.7% (n = 350,000); in the data active = CPE inhibition above about 20%, passing the limit was not always enough; inconclusive = no clear call, values can overlap the other calls; tested in BHK-21 cells
PGC1a acetyl inh = PGC1a acetylation modulation, inhibitor mode | actives 0.17% (n = 350,000) | U2OS PGC1a acetylation, AlphaScreen anti-acetyl-lysine; with virally co-expressed GCN5 acetyltransferase | inhibition, % at 15.6 µM;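 active = every replicate shows inhibition of at least 40%; inconclusive = mean inhibition at least 40% but some replicate below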
CaV13 FRET inh = Primary screen for inhibitors of IQ motif and Ca2+-dependent inactivation inhibitor domain binding in CACNA1D, Förster resonance energy transfer in living cells, … | HEK cells, CFP/YFP FRET ICDI-IQ, plate reader, 10 min; percent FRET-ratio fall versus neutral wells | inhibition, % at 12.3 µM | actives 0.098% (n = 340,000) | AID 743397;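 active = mean replicate inhibition of at least 30% and at least 1% of replicates passing that level; inconclusive = only one of the two criteria is met; inactive = neither criterion is met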
INS-1E GSIS act = primary screen for activators of insulin secretion dependent on glucose, INS-1E cells, GLuc reporter luminescence | INS-1E GLuc reporter insulin secretion, 2-3 h | activation, % at 16.6 µM | actives 0.61% (n = 370,000) | AID 743287;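 active = lowest replicate activation of at least 40%, so every replicate reaches that level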
ERAP1 HTS inh = blocks human ERAP1 aminopeptidase activity; Q9NZ08; inhibition, % at 10.7 µM; actives 0.15% (n = 340,000); AID 652197; recombinant ERAP1, Leu-AMC fluorescence, 60 min;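 active = mean replicate inhibition of at least 30%, or all replicates individually reaching that 30% level; inactive = mean below 30% and not every replicate reaching it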
Target sequence (Q9NZ08 whole entry, looked up): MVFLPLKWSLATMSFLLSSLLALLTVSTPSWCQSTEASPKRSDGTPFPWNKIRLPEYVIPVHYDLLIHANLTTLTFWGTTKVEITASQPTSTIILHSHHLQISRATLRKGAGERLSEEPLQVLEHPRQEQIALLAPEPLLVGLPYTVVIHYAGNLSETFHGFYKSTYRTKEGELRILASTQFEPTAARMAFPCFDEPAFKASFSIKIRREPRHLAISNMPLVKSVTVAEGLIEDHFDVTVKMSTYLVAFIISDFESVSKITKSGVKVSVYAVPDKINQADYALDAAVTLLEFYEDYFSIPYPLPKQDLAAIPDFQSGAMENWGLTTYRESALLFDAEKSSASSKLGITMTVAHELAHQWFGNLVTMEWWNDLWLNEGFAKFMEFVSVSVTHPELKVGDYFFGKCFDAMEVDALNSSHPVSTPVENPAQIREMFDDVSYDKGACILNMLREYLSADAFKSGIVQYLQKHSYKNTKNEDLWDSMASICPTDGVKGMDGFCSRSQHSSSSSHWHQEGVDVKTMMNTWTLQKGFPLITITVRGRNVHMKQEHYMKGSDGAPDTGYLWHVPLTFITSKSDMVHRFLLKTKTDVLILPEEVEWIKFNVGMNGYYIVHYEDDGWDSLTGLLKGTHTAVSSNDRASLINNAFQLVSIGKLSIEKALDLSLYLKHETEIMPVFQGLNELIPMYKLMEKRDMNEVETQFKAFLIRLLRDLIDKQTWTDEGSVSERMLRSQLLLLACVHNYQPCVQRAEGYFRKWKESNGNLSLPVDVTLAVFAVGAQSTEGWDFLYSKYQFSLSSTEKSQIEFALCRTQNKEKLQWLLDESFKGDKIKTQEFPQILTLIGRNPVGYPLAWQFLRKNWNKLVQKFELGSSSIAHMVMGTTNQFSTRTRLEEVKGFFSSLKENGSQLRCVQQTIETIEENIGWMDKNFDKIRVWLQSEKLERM
A number is an active result; 0 = inactive; ? = inconclusive; - = no result shown. An excerpt weighted towards active compounds, which were near 3.2% of everything screened.

SMILES	rRNA inh HTS	DENV2 CPE	PGC1a acetyl inh	CaV13 FRET inh	INS-1E GSIS act	ERAP1 HTS inh
CCOC(=O)c1cc2c(=O)n3ccccc3nc2n(CCCOC)c1=NC(=O)c1ccncc1	0	0	-	152.6	0	0
O=c1ccc(-c2ccc(S(=O)(=O)Nc3cccc(Br)c3)o2)n[nH]1	0	27	0	0	0	0
N#C[C@H]1[C@@H](c2ccccc2-c2ccccc2F)[C@H](CO)N1C(=O)C1CC1	0	25.5	0	-	0	0
C[C@@H]1CN([C@H](C)CO)C(=O)c2cc(-c3ccccc3)cnc2O[C@H]1CN(C)C(=O)C1CCOCC1	0	?	0	-	0	0
COCCNC(=O)CS(=O)Cc1nc(-c2ccc(Cl)cc2)oc1C (stereo unspecified)	0	64	0	0	-	0
CCCCCCCCN1C(=O)[C@@H](CC(=O)N2CCN(C(=O)C3CC3)CC2)C[C@@]2(C(=O)OC)C1=C[C@H](C1CCCC1)O[C@@H]2C	0	0	-	0	71.8	0
CC[n+]1ccc(/C=C2\Sc3ccccc3N2CCCS(=O)(=O)[O-])c2ccccc21	0	0	0	0	0	0
Oc1cccc(/C=N/Nc2cccc3cccnc23)c1	-35	0	0	0	0	0
CCNC(=O)N(CC)C[C@H]1N[C@@](C)(C(=O)OC)[C@H]2C(=O)N(C)C(=O)[C@@H]12	0	45.5	0	0	0	0
Cc1ccc(C(=O)N2CCN(c3ccc(NC(=O)c4ccc(Br)o4)cc3)CC2)cc1	-	-	0	-	-	-
C[C@@H]1CCCCO[C@H](CN(C)Cc2ccc(C(=O)O)cc2)[C@H](C)CN([C@H](C)CO)C(=O)c2cc(NC(=O)CCCN(C)C)ccc2O1	0	0	0	-	0	0
Cc1nc2ccccc2c2c1CC(C(C)(Cl)Br)O2 (stereo unspecified)	-30	0	0	0	0	0
COc1cccc(NC(=O)Nc2ccc3c(c2)C(=O)N(C)C[C@@H](OC)[C@@H](C)CN(C)[C@H](C)CO3)c1	0	26.0	0	-	0	0
CC(=O)c1ccc2c(c1)N(Cc1ccccc1)C(=O)C(C)S2 (stereo unspecified)	0	0	0	0	50	0
C[C@@H]1CN([C@@H](C)CO)C(=O)c2cc(NC(=O)Cc3ccccc3)ccc2O[C@@H](C)CCCCO[C@@H]1CN(C)S(=O)(=O)c1cccs1	0	0	0	-	0	-
CCOc1ccc2nc(NCCCNS(=O)(=O)c3ccc(C)cc3)c(C#N)cc2c1	0	?	0	32.5	-	0
COc1ccc(OC)c(/C=C/C(=O)OCC(=O)Nc2cccc(C(C)=O)c2)c1	-	-	-	0	0	-
C[C@H](CO)N1C[C@H](C)[C@H](CN(C)C)Oc2ccc(NS(=O)(=O)c3cn(C)cn3)cc2CC1=O	0	0	0	-	0	0
Cc1noc(C)c1S(=O)(=O)Nc1ccc2c(c1)CC(=O)N([C@@H](C)CO)C[C@@H](C)[C@H](CN(C)C(=O)Nc1ccc3c(c1)OCO3)O2	0	0	0	-	0	-
CN(C)CCCNc1ccc(-c2cc(Nc3cccc(Cl)c3)ncn2)cn1	-19.7	0	0	0	-	0
C=C[C@@H](OC)[C@H](OC(=O)Nc1ccc(SC)cc1)c1ccc(OCCO)cc1	-	21	0	-	-	0
O=C(C1CCC1)N1CC(=O)N2[C@H](CO)[C@@H](c3ccc(C#Cc4cccc(F)c4)cc3)[C@@H]2C1	0	0	0	-	0	0
N#Cc1cc(C(=O)c2cc(F)ccc2O)cn(Cc2ccccc2)c1=O	-24	0	0	0	0	0
COC(=O)C[C@H]1CC[C@H]2[C@@H](COc3ccc(NC(=O)c4cnccn4)cc3C(=O)N2C)O1	0	143.6	0	-	0	0
Nc1ccc(Nc2nc(-c3ccncc3)cs2)cc1	-17	0	0	0	0	0
SMILES	rRNA inh HTS	DENV2 CPE	PGC1a acetyl inh	CaV13 FRET inh	INS-1E GSIS act	ERAP1 HTS inh
COc1ccc(-c2cnc3c(c2)C(=O)N([C@@H](C)CO)C[C@H](C)[C@@H](CN(C)Cc2cccnc2)O3)cc1	0	0	0	-	0	0
COc1cccc(C(=O)Nc2ccc3c(c2)C(=O)N(C)C[C@H](OC)[C@@H](C)CN(CC2CC2)[C@@H](C)CO3)c1	0	0	0	-	0	0
CNC(=O)C[C@@H]1CC[C@H]2[C@@H](COc3ccc(NC(=O)Nc4cccc(C)c4)cc3C(=O)N2C)O1	0	?	0	-	0	0
CCCC(=O)N1CCN(c2nc3ccc(Br)cc3s2)CC1	0	0	0	0	0	0
CN(C)CCn1c(COc2ccccc2)nc2ccccc21	0	0	-	0	0	0
Cc1noc(C)c1S(=O)(=O)N(C)C[C@@H]1OCCCC[C@H](C)Oc2ccc(NS(=O)(=O)c3cn(C)cn3)cc2C(=O)N([C@H](C)CO)C[C@@H]1C	0	0	0	-	0	0
O=C(CCl)Nc1cccc(S(=O)(=O)NC2=NCCCCC2)c1	0	0	0	0	0	0
COCCNC(=O)c1cc2c(-c3ccc(Cl)cc3)nn(C)c2s1	-27	0	0	?	0	-
C[C@H](CO)N1C[C@H](C)[C@@H](CN(C)CC2CCCCC2)Oc2c(NC(=O)Cc3cn(C)c4ccccc34)cccc2C1=O	0	-	-	-	0	-
C[C@H](CO)N1C[C@H](C)[C@@H](CN(C)C)Oc2ncc(-c3ccc(C(=O)N(C)C)cc3)cc2C1=O	0	0	0	-	0	0
COc1ccc(NC(=O)Nc2cccc3c2O[C@@H](CN(C)S(=O)(=O)c2ccc(Cl)cc2)[C@@H](C)CN([C@H](C)CO)C3=O)cc1	-	0	0	-	-	0
COC(OC)c1ccc(C#N)c(SCc2ccc(C)cc2)n1	-29.4	0	-	0	0	0
Cc1cccc[n+]1CC(=O)Nc1ccc([N+](=O)[O-])cc1Cl	-	-	-	0	-	-
O=C(C[C@@H]1CC[C@H]2[C@@H](COC[C@@H](O)CN2S(=O)(=O)c2ccc(Cl)cc2)O1)NCCN1CCCC1	0	23.1	0	-	0	0
CCC(=O)N1[C@H](CO)[C@H](c2ccc(C3=CCCC3)cc2)[C@H]1CNCC1CCCC1	0	0	-	-	0	0
O=C(N/N=C\c1ccc(CNS(=O)(=O)c2ccc(Cl)cc2)o1)C(=O)Nc1ccc(Oc2ccccc2)cc1	-	-	-	0	58	-
COc1cc2c(c(OC)c1OC)[C@@]1(c3ccccc3)CCCCC[C@H]1[C@@H]2NC(=O)C(F)(F)F	0	0	-	0	0	0
CN1CCN(C(=O)C[C@@H]2CC[C@H]3[C@@H](COC[C@@H](O)CN3Cc3cccc(Cl)c3)O2)CC1	0	27	0	-	0	0
C[C@@H]1CN(C)C(=O)c2cccc(N)c2O[C@H]1CN(C)C(=O)OC(C)(C)C	0	-	-	-	0	-
O=C(O)c1ccc(-c2nc(-c3ccccc3)cs2)cc1	-20	0	-	0	0	0
COc1ccccc1/C=C/C=N/n1c(-c2ccncc2)n[nH]c1=S	-	-	-	0	0	-
O=c1cc(CSc2nnc(COc3ccc(Cl)cc3)o2)c2ccccc2[nH]1	-	-	0	0	-	-
